# Screening data: PubChem, Broad Institute
# Only a sample is shown.
# aSyn 5UTR act: Activators working through SNCA 5'UTR binding (MLPCN); AID 1814; 300,000 tested, 7.1% active; alpha-synuclein 5'UTR reporter, activators screen; activity score, % (tested at 7.5 µM), hits read low; in the data active means activity score below about -60%
# An asterisk follows results filed as active.
SMILES,aSyn 5UTR act
COc1ccc2c(CC(=O)Nc3nccs3)coc2c1,-101*
Cc1cccc(NC(=O)c2ccc(NCC3CCCO3)c([N+](=O)[O-])c2)c1 (configuration not stated),-64*
Cc1cccc(Oc2coc3cc(OC(=O)c4cncc(Br)c4)ccc3c2=O)c1,-73*
O=C(Nc1ccc(N2CCOCC2)cc1)c1cc2c(s1)CCCC2,-69*
CCc1cc2cc(C(=O)Nc3ccc(F)cc3)sc2s1,-150*
O=C(CSc1nnc2ccccn12)Nc1cccc(-c2nc3ccccc3s2)c1,-134*
CCS(=O)(=O)N1Cc2ccccc2CC1C(=O)Nc1nccs1 (configuration not stated),-167*
COc1ccc(/C=C/C(=O)NC2CCCCCC2)cc1S(=O)(=O)N1CCOCC1,-75*
CCc1ccc(-c2nc(CSCC(=O)N3CCN(c4ccccn4)CC3)c(C)o2)cc1,82
CC1C2CC(C/C2=N/NC(=O)c2cccs2)C1(C)C (configuration not stated),-74*
O=C(Nc1ccnc(-c2cccnc2)n1)c1ccc(Cl)c(Cl)c1,-63*
CCN(CC)CC#CC(OC)(c1ccccc1)c1ccccc1,-81*
O=C(COC(=O)c1ccc(Cl)nc1)c1ccc2c(c1)OCCO2,-71*
COc1ccc(C(=O)Nc2cccc(C(C)=O)c2)cc1OC,-71*
Cc1ccnc(NC(=O)CSc2ccc3c(c2)OCCO3)c1,-114*
CCOC(=O)C1=C(CSc2nc(-c3ccccc3)ccc2C#N)OC(N)=C(C#N)C1c1ccc(OC)cc1 (configuration not stated),-184*
CCCCCCC#Cc1ccc2c(c1)COc1c3ccccc3nn1-2,-141*
O=C(/C=C/Nc1ccc(Nc2ccccc2)cc1)c1cccs1,-170*
COc1ccc(NC2=C(Cl)C(=O)N(CCc3ccccc3)C2=O)cc1,-68*
Cc1nc(-c2ccc(S(=O)(=O)Oc3ccccc3Cl)s2)cs1,-68*
CCNc1oc(-c2cccc3ccccc23)nc1C#N,-88*
COC(=O)c1cn(CCOc2ccccc2)c2ccccc12,-153*
Cc1cccc(CN2C(=O)N/C(=C/c3ccc(C)s3)C2=O)c1,-88*
CCN(CC)c1ccc2c(cc1=O)[C@@H](NC)CCc1cc(OC)c(OC)c(OC)c1-2,107
CCOCC(=O)Nc1nnc(C2CCCCC2)s1,-123*
SMILES,aSyn 5UTR act
N#C/C(=C\c1ccc([N+](=O)[O-])cc1)c1nc(C2CC2)cs1,-84*
COC(=O)c1ccc2nc(NC(=O)C3CCCCC3)sc2c1,-105*
Cc1cnn(-c2cc(Oc3ccccc3)ncn2)c1,-216*
COc1cc(/C=N/NC(=O)c2ccoc2C)cc(OC)c1O,-90*
O=C(O)c1ccc(-c2ccc(-c3ccccc3)cc2)s1,64
Cc1ccsc1C(=O)OCC(=O)N1CCc2ccccc2C1,-126*
CCOc1ccccc1-n1c(SCC(=O)Nc2ccc(CC)cc2)nc2n[nH]c(C)c2c1=N,84
Cc1cccc(NC(=O)COc2ccc(Br)cc2/C=N/O)c1,-167*
Cc1ccc(/C=C/C(=O)c2ccc(N3CCOCC3)cc2)s1,-133*
O=C(O)/C=C\C(=O)Nc1ccccc1C#Cc1ccc(Br)cc1,-290*
N/C(=N\OC(=O)c1ccco1)c1cccnc1,-78*
COc1ccccc1CN=C1Nc2ccccc2CS1,-149*
CC(C)(C)c1cc(NC(=O)C2CCCO2)no1 (configuration not stated),-104*
Cc1cc(C(=O)N/N=C2\CC(=O)c3ccccc32)c(C)n1-c1ccccc1,-112*
c1ccc(CSc2nnc(-c3cccs3)o2)cc1,-170*
O=C1N=C(N2CCOCC2)S/C1=C/c1cc2c(cc1[N+](=O)[O-])OCO2,-67*
C=CCn1c(O)c(N=NC(=S)Nc2ccccc2F)c2ccccc21,67
CN1N=C(C(=O)Nc2ccc3c(c2)CCC3)CCC1=O,-140*
Cc1ccc(C)c(NC(=O)N2CCc3ccccc3C2)c1,-67*
CN(CCCC(=O)O)c1ccc(N=Nc2ccc([N+](=O)[O-])cc2)cc1,-65*
CC(=O)c1sc(NC(=O)COc2ccccc2)nc1C,-109*
CC(=O)Nc1ccc(-c2csc(Nc3ccccn3)n2)cc1,-161*
Cc1nc2ccccn2c1C(=O)Nc1ccc(Cl)cc1,-160*
CCOC(=O)C1(Cc2ccc(OC)cc2)CCN(C(=O)c2ccc3[nH]ccc3c2)CC1,-127*
CC(C)(C)c1ccc(NC(=O)Nc2ccc(F)cc2)cc1,-245*
SMILES,aSyn 5UTR act
O=C(COc1ccc2cc(Br)ccc2c1)N1CCCC1,-62*
Cc1cccc2[nH]c(-c3ccc(NC(=O)c4ccco4)cc3)nc12,-225*
CN(C)c1ccc(NC(=O)c2sc(SCC(=O)Nc3nccs3)nc2N)cc1,-156*
O=C(Nc1ccc(F)c([N+](=O)[O-])c1)c1ccc2c(c1)OCCO2,-138*
CCOCCCn1c(SCc2nc3ccccc3s2)nc2ccccc2c1=O,-78*
Cc1cc(C(=O)CSc2cccc[n+]2[O-])c(C)n1-c1ccccc1,57
Oc1ccccc1-c1nnc(COc2ccccc2)o1,-88*
Fc1ccc(NC(=S)Nc2ccc3nccnc3c2)cc1,-91*
CC(=O)Nc1ccc(N/C=C/C(=O)c2ccc(Br)cc2)cc1,-95*
OCCN(CCO)CC(O)COc1ccc(C23CC4CC(CC(C4)C2)C3)cc1 (configuration not stated),76
COc1ccccc1N1C(=O)S/C(=C\c2cc(C)n(C)c2C)C1=O,-128*
CC(C)(C)c1ccc(N=C2SCC(=O)N2Cc2cccs2)cc1,-72*
Cc1ccc(C(=O)c2coc3c2C(=O)C(=O)c2ccccc2-3)cc1,-90*
c1ccc(CSCc2cn3ccsc3n2)cc1,-176*
Cc1ccc(NC(=O)c2sc(N)nc2C)cc1,-185*
COc1cc(/C=C/c2ccc(O)cc2)cc(OC)c1,-156*
Cc1cc(NC(=O)c2ccccc2)ncc1NC(=O)c1ccco1,-115*
CC/C(=N\NC(=O)c1ccoc1C)c1ccc(C)o1,-155*
COc1cccc(C(=O)O/N=C(\N)c2ccc(C)cc2)c1,-211*
CCOC(=O)N1CCN(C(=O)CCCOc2ccccc2)CC1,-115*
NNC(=O)c1cccc(COc2cccc(Br)c2)c1,-86*
COc1ccc(OCc2cc(C(=O)N(C)CCC3CCOCC3)no2)c(Cl)c1,-75*
CCOc1ccccc1NC(=O)c1cccc(NC(=O)c2ccco2)c1,-185*
COc1ccc(N2CCCC2)c(NC(=O)c2ccc([N+](=O)[O-])o2)c1,-70*
CC(=O)Nc1cccc(C(=O)/C=C/c2cccs2)c1,-117*
SMILES,aSyn 5UTR act
CCc1ccc2nc(NC(=O)c3ccc4c(=O)[nH]c(CN5CCOCC5)nc4c3)sc2c1,-107*
O=C(/C=C/c1ccc(Cl)cc1Cl)NC(=S)Nc1ccccn1,-224*
Cc1cc(N2CCCCCC2)nc2ccc(F)cc12,-64*
CCCn1nnc(NC(=O)c2ccc(OC)cc2)n1,-121*
O=C(CCl)NC(Cc1ccccc1)c1ccccc1 (configuration not stated),60
C=CCN1C(=O)/C(=C/c2ccc(N(C)C)cc2)S/C1=N\c1nnc(CC)s1,-65*
O=C(Nc1sc2c(c1C(=O)O)CCC2)c1ccco1,-62*
Cc1ccc(OCC(=O)c2cc(C)n(-c3ccccc3)c2C)c([N+](=O)[O-])n1,68
COC(=O)c1ccccc1NC(=O)c1cccc(COc2ccccc2Cl)c1,-505*
Cc1ccc2oc(-c3ccc(C)c(NC(=O)Cc4cccs4)c3)nc2c1,-142*
CCCCOC(=O)Nc1ccc(N2CCCCC2)cc1,-158*
CNS(=O)(=O)c1ccc(NC(=O)Nc2cccc(F)c2)cc1,-89*
S=C(NN=C1CCCCCC1)Nc1ccc(Cl)cc1,-71*
